Hits are enriched below; roughly 17% of the tested compounds scored in any of these assays.
S2 tox: reduces viability in counter-screen for ATXN expression inhibitors; S2 cells (HEK-293 line with an ATXN2-luciferase reporter) viability, CellTiter-Fluor protease fluorescence, 24 h; Potency, µM (titrated, usually from 56.7 µM), actives largely listed as cytotoxic; actives 0.49% (n = 400,000); AID 651635; further: nearly all actives have a fitted effect of over 40% in size
DT40 TDP1 no CPT: qHTS for Inhibitors of human tyrosyl-DNA phosphodiesterase 1 (TDP1): qHTS in cells in absence of CPT | DT40 Tdp1-/- hTDP1 cells, no CPT, ATP luminescence, 48 h | AID 686978, 2013 | actives 15% (n = 420,000) | Potency, µM (top dose mostly 46.2 µM), without a hit: at the highest dose activity change, negative = growth inhibition, actives largely listed as inhibitors; further: on the % scale 0 is the no-effect control and ±100 the full control effect; nearly all actives have a fitted effect of over 55% in size
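Seeded 400 DT40-hTDP1 cells/well (vehicle DMSO, no 20 nM CPT); pinned compounds; ≥48 hr at 37 °C; CellTiter-Glo luminescence as viability measure.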
HepG2 viability: HepG2 cytotoxicity, counter-screen for TGF-b inhibitors; HepG2 CAGA-GFP viability, ATP luminescence, 18 h; Potency, µM (highest dose often 46.1 µM), inactives show top-dose activity change, negative = cytotoxicity, hits mostly cytotoxic; actives 0.76% (n = 410,000); AID 588856
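CellTiter-Glo luminescence gave cytotoxicity after 18 hours at 37 degrees C. The cells were HepG2 CAGA-GFP in 1% FBS DMEM, stimulated with 500 pg/mL TGF-beta after compound addition. %Activity was normalised to no-cell wells (complete cell-killing) and DMSO (no toxicity), and curves were fitted and classified.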
TDP1 cell CPT: growth inhibition of DT40 Tdp1-/-;hTDP1 cells with camptothecin (screen for TDP1 inhibitors) | chicken DT40 Tdp1-/-;hTDP1 cells + 20 nM CPT, ATP luminescence, 48 h | actives 12% (n = 420,000) | Potency, µM (titrated, usually from 46.2 µM), for the others: at the highest dose activity change, negative = growth inhibition, usual class: inhibitors; further: on the % scale 0 is the no-effect control and ±100 the full control effect; nearly all actives have a fitted effect of over 55% in size
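Chicken DT40 Tdp1-/- cells complemented with human TDP1, 400 cells/well, exposed to compounds plus 20 nM camptothecin for at least 48 h at 37 C; viability read as ATP content by CellTiter-Glo luminescence.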
ATXN2 expr inh: reduces ATXN2 reporter expression in HEK-293 cells. HEK-293 ATXN2-luciferase reporter, luminescence, 24 h. Potency, µM (top dose mostly 57 µM), inactives show at the top dose activity change, negative = inhibition, hits mostly inhibitors. actives 0.72% (n = 360,000); further: on the % scale 0 is the no-effect control and ±100 the full control effect; nearly all actives have a fitted effect of over 55% in size
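qHTS (up to 57 uM final) was run with 24 h compound exposure of reporter cells at 37 °C. Each well was multiplexed: SteadyGlo luminescence measured ATXN2-luciferase expression after a fluorogenic Gly-Phe-AFC viability readout (25 uM final).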
TGFb inhibitor: inhibitors of TGF-b signaling; HepG2 CAGA-GFP TGF-b/SMAD3 reporter, GFP fluorescence, 18 h; TGF-beta stimulated, 500 pg/mL final; Potency, µM (series often up to 46.1 µM), inactives show at the highest dose activity, negative = inhibition, hits mostly inhibitors; actives 1.2% (n = 410,000); AID 588855; further: on the % scale 0 is the no-effect control and ±100 the full control effect; nearly all actives have a fitted effect of over 65% in size
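Per well, imaged GFP fluorescence of HEPG2 CAGA-GFP cells gives the signal; cells get compound, then TGF-beta (500 pg/mL final), 18 h at 37 degrees C; %Activity versus -TGF-beta and +DMSO controls.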
The depositor's hits bear a star; [ ] = another dose, or the depositor's remark. The call rests on the fitted dose curve; in most records, active means well fitted curve in the direction sought with a large enough effect; inconclusive means small, poorly fitted or top-dose-only effect, or another doubt; inactive means no such curve, though single readings can be large; an effect the other way counts as inactive or inconclusive. Potency means the concentration at half of the fitted maximal effect.

How did CCOC(=O)c1ccc2nc(C)cc(Nc3ccc(OC(C)C)cc3)c2c1 do in these assays?
S2 tox: inactive; DT40 TDP1 no CPT: 18.4µM*; HepG2 viability: -52.8%; TDP1 cell CPT: 23.1µM*; ATXN2 expr inh: inconclusive; TGFb inhibitor: inconclusive

What do the screens show for `Cc1cc(=O)c2cc(Br)ccc2[nH]1`?
S2 tox: inconclusive; DT40 TDP1 no CPT: 6.51µM*; HepG2 viability: -29.8%; TDP1 cell CPT: 6.51µM*; ATXN2 expr inh: 9.3%; TGFb inhibitor: 5.9%

What do the screens show for `C/C(=N\NC(=O)C1CCCN(S(=O)(=O)c2ccccc2)C1)c1ccccn1` (stereo not given)?
S2 tox: inconclusive; DT40 TDP1 no CPT: 3.26µM*; HepG2 viability: -32.4%; TDP1 cell CPT: 5.8µM*; ATXN2 expr inh: 8.91µM*; TGFb inhibitor: -26.6%

How did COc1ccccc1-c1cc2c(c(OC)c1)OCCN(CCC(C)c1ccc(C)o1)C2 (stereo not given) do in these assays?
S2 tox: inactive; DT40 TDP1 no CPT: -12.7%; TDP1 cell CPT: -14.4%[9.04 µM]

What do the screens show for `CCOC(=O)c1cc(-c2ccccc2)n(CCCC(=O)Nc2ccccc2C)c1C`?
DT40 TDP1 no CPT: 23.1µM*; HepG2 viability: -22.5%; TDP1 cell CPT: inconclusive; TGFb inhibitor: -19.6%

How did COc1cccc(OC)c1NC(=O)CN1CCC(NC(=O)c2cccc(F)c2)CC1 do in these assays?
S2 tox: inconclusive; DT40 TDP1 no CPT: -12.4%; HepG2 viability: -0.2%; TDP1 cell CPT: -3.0%; ATXN2 expr inh: 3.3%; TGFb inhibitor: 4.7%

What do the screens show for `CCn1c(=O)cc(SCC(=O)NCCc2cccc(C)c2)c2ccccc21`?
S2 tox: inactive; DT40 TDP1 no CPT: inconclusive; HepG2 viability: -28.9%; TDP1 cell CPT: inconclusive; ATXN2 expr inh: -3.8%; TGFb inhibitor: -16.9%

What do the screens show for `O=C(C1=COCCO1)N1CCN(c2nc3ccc([N+](=O)[O-])cc3s2)CC1`?
S2 tox: inconclusive; DT40 TDP1 no CPT: 5.17µM*; HepG2 viability: 5.1%; TDP1 cell CPT: 9.2µM*; ATXN2 expr inh: -3.9%; TGFb inhibitor: 4.9%

How did CCCC(=O)O[C@]1(C(=O)COC(=O)CC)CC[C@H]2[C@@H]3CCC4=CC(=O)CC[C@]4(C)[C@H]3[C@@H](O)C[C@@]21C do in these assays?
S2 tox: inactive; DT40 TDP1 no CPT: -28.3%; TDP1 cell CPT: -21.2%; ATXN2 expr inh: 4.9%[25.6 µM]

How did CCC(C)NC(=O)CSc1nc2ccccc2c(=O)n1Cc1ccc(OC)cc1 (stereo not given) do in these assays?
S2 tox: inactive; DT40 TDP1 no CPT: inconclusive; HepG2 viability: 1.3%; TDP1 cell CPT: -21.6%; ATXN2 expr inh: -7.3%; TGFb inhibitor: -2.8%

What do the screens show for `CCOC(=O)C1CCCN(S(=O)(=O)c2cc3c4c(c2)CCC(=O)N4CCC3)C1` (stereo not given)?
S2 tox: inactive; DT40 TDP1 no CPT: 20.6µM*; HepG2 viability: -4.9%; TDP1 cell CPT: 23.1µM*; ATXN2 expr inh: -9.6%; TGFb inhibitor: -13.4%

What do the screens show for `Cc1nc(C2CCCCC2)c(-c2ccc(S(N)(=O)=O)c(F)c2)o1`?
S2 tox: inactive; ATXN2 expr inh: 25.1%

What do the screens show for `NC(Cc1ccc(C(F)(F)F)cc1)c1csc(Nc2ccc(C(=O)NCc3ccco3)cn2)n1` (stereo not given)?
S2 tox: 22.4µM*; DT40 TDP1 no CPT: inconclusive; HepG2 viability: 20µM*; TDP1 cell CPT: 14.6µM*; ATXN2 expr inh: 12.6µM*; TGFb inhibitor: inconclusive

What do the screens show for `CC(=O)CSc1nnc2[nH]c(=O)cc(N)n12`?
S2 tox: inactive; DT40 TDP1 no CPT: 0.0%; HepG2 viability: 2.3%; TDP1 cell CPT: 2.3%; ATXN2 expr inh: 2.3%; TGFb inhibitor: -1.2%
